Source: PubChem (National Center for Advancing Translational Sciences (NCATS))
In the library only some 3.8% were active in any assay of this set; here they are far more common.
GLS inh – inhibitors of human glutaminase (GLS); hit rate 0.21% among 410,000; AID 624170; O94925; GLS enzymatic activity, qHTS titration; Potency, µM (doses to about 45.5 µM), inactives show top-dose activity change, negative = inhibition, hits mostly inhibitors
Target sequence (O94925 whole entry, looked up): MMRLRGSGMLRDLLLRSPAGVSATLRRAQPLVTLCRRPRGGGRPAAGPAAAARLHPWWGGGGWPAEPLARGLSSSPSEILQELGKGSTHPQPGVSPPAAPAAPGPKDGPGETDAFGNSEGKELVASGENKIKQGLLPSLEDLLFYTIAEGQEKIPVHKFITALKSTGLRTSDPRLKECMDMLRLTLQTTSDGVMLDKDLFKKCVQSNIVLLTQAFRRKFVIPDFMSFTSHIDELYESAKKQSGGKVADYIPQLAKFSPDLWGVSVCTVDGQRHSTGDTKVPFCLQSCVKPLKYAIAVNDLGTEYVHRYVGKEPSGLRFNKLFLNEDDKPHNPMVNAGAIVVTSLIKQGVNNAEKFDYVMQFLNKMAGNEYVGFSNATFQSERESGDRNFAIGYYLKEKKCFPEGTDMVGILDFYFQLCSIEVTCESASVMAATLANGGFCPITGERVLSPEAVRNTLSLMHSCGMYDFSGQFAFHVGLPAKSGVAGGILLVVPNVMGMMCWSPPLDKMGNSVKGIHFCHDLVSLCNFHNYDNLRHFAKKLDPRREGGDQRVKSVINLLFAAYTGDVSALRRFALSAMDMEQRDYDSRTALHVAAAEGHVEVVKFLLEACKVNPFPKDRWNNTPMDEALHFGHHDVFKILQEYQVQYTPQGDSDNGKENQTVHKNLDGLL
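Read-out is an Amplex red fluorescence increase coupled through glutamate oxidase and HRP, measured before and after 30 min room-temperature incubation. hKGA is in 45 mM KH2PO4 (pH 8.2) with 0.02% Tween-20; glutamine added as 1mM solution.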
GCN5L2 inh – blocks human GCN5L2 histone acetyltransferase; GCN5L2 HAT assay, ThioGlo1 CoA-SH fluorescence; Potency, µM (doses to about 58.9 µM), for the others: at the top dose activity change, negative = inhibition, actives largely listed as inhibitors; hit rate 0.21% among 390,000; AID 504327
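Titration-based screen in which CoA formation is detected via maleimide probe ThioGlo1 (50uM) turning fluorescent on thiol reaction; substrates H3(1-25) 75uM and acetyl-CoA 70uM, GCN5L2 20nM, 20 min incubation at room temperature.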
rTrxR1 inhibitor – blocks rat thioredoxin reductase 1; O89049; recombinant rTrxR1, NADPH fluorescence consumption, selenite substrate; Potency, µM (highest dose often 114 µM), for the others: at the highest dose activity change, negative = inhibition, actives largely listed as inhibitors; hit rate 1% among 390,000; further: nearly all actives have a fitted effect of over 65% in size
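Rat TrxR1 (90 nM in the dispensed reagent) was pre-reduced with 400 uM NADPH for 5 min at room temperature, then incubated with compound for 15 min. After 400 uM selenite was added, NADPH fluorescence (Ex 340/Em 450 nm) was followed for 8 min.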
VDR inh – inhibitors of human vitamin D receptor; P11473; hit rate 0.93% among 400,000; Potency, µM, inactives show max response, negative = inhibition, most hits filed as inhibitors; VDR-SRC2-3 peptide fluorescence polarization, 2 h
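Two reagent solutions held at 4 deg C in the dark were dispensed, compounds pinned at 23 nl, and the mixture incubated 2 h at room temperature. Read-out: fluorescence polarization of VDR–SRC2-3 peptide binding.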
Sfp inh – Sfp phosphopantetheinyl transferase inhibition; Q9F4F7; Biochemical Sfp PPTase activity, qHTS; Potency, µM, for the others: largest response in the series, negative = inhibition, usual class: inhibitors; hit rate 3.5% among 310,000; AID 1490;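 further: the enzyme is Sfp with the accession as filed and its product quenches rhodamine fluorescence; 0% = enzyme reaction without inhibitor and -100% = no enzyme wells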
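Buffer: 50 mM Hepes-Na pH 7.6, 10 mM MgCl2, 0.01% Nonidet P-40, 0.01% BSA. Enzyme 15 nM, pre-exposed to compound 15 min; substrates then added and fluorescence change tracked over 30 min.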
TrxR1 substrate – substrates of rat thioredoxin reductase 1; O89049; hit rate 0.01% among 390,000; purified TrxR1 substrate turnover, NADPH consumption readout; Potency, µM (top dose mostly 114 µM), for inactives: at the top dose activity change, negative = substrate turnover; further: nearly all actives have a fitted effect of over 50% in size
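Rat TrxR1, dispensed at 90 nM, was prereduced with 400 uM NADPH (final) for 5 min at ~22 deg C, then incubated with compound 15 min before 400 uM selenite. A first-read NADPH fluorescence drop versus no-compound background flagged substrates.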
* marks the source's active call; other numbers are inactive results; ! = a repeat was not active; [ ] = another dose, or the depositor's remark. The call rests on the fitted dose curve; in most records, active means well fitted curve in the direction sought with a large enough effect; inconclusive means small, poorly fitted or top-dose-only effect, or another doubt; inactive means no such curve, though single readings can be large; an effect the other way counts as inactive or inconclusive. Unless noted, on the % scale 0 is the no-effect control and ±100 the full control effect; potency means the concentration at half of the fitted maximal effect.

Results for COc1ccc(N2CC(C(=O)Nc3nnc(SCC(=O)NCc4ccco4)s3)CC2=O)cc1 (configuration not stated) ?
GLS inh: 0%; GCN5L2 inh: -30%; rTrxR1 inhibitor: inconclusive; VDR inh: inconclusive; Sfp inh: 50µM*; TrxR1 substrate: 6%

Results for Cc1nc(NC(=O)CSc2nnc(-c3ccncc3)n2C)sc1C ?
GLS inh: -13%; GCN5L2 inh: 0%; rTrxR1 inhibitor: 10%; VDR inh: 12%; Sfp inh: -4%; TrxR1 substrate: -3%

How did CCc1nn(CC(=O)NCCN2CCOCC2)c(=O)c2cc3c(OC)cccc3n12 do in these assays?
GLS inh: 9%; GCN5L2 inh: -8%; rTrxR1 inhibitor: 31%; VDR inh: -15%; Sfp inh: 6%; TrxR1 substrate: -5%

How did O=C(/C=C/c1ccco1)NCC1OCCc2ccccc21 (configuration not stated) do in these assays?
GLS inh: 0%; GCN5L2 inh: -27%; rTrxR1 inhibitor: inconclusive; VDR inh: -9%; Sfp inh: 22µM*; TrxR1 substrate: 10%[11.4 µM]

How did NC[C@@H]1O[C@H](C23CC4CC(CC(C4)C2)C3)Cc2c1ccc(O)c2O do in these assays?
GLS inh: 38%; GCN5L2 inh: -4%; rTrxR1 inhibitor: inconclusive; VDR inh: -27%; Sfp inh: 50µM*!; TrxR1 substrate: 7%[57.1 µM]

Results for CC(C)c1ccc(C2NC(C(=O)O)CS2)cc1 (configuration not stated) ?
GLS inh: -13%; GCN5L2 inh: -5%; rTrxR1 inhibitor: 45%; VDR inh: 6%; Sfp inh: 50µM*; TrxR1 substrate: -1%

Results for CN(C)CCCCCNCCCNC(=O)/C=N\O ?
GLS inh: 35%; GCN5L2 inh: 3%; rTrxR1 inhibitor: -12%; VDR inh: 2%; Sfp inh: 14%; TrxR1 substrate: 11%

Results for O=C(CC(Sc1ccc(Br)cc1)C(=O)O)c1ccc(F)cc1 (configuration not stated) ?
GLS inh: 15%; GCN5L2 inh: -4%; rTrxR1 inhibitor: 28µM*; VDR inh: 13µM*; Sfp inh: 45µM*; TrxR1 substrate: 2%

Results for CC(=O)Nc1ccc(SCC(=O)N(C)CC(=O)Nc2ccccc2Cl)cc1 ?
GLS inh: -9%; GCN5L2 inh: -5%; rTrxR1 inhibitor: 40%[57.1 µM]; VDR inh: 79µM*; TrxR1 substrate: 5%[57.1 µM]

What do the screens show for `CCOc1ccc(N2C(=O)CC(Cc3ccc(Br)cc3)C2=O)cc1` (configuration not stated)?
GLS inh: -3%; GCN5L2 inh: -12%; rTrxR1 inhibitor: 20%; VDR inh: -1%; Sfp inh: 14%; TrxR1 substrate: -1%

What do the screens show for `C/C(CC1CC(C)OC1=O)=N\NC(N)=S` (configuration not stated)?
GLS inh: 0%; GCN5L2 inh: 0%; rTrxR1 inhibitor: 2%; VDR inh: 10%; Sfp inh: 25µM*; TrxR1 substrate: 2%

Results for COC(=O)c1c(-c2cccs2)csc1NC(=O)c1cc(OC)c(OC)c(OC)c1 ?
GLS inh: -10%; GCN5L2 inh: 25µM*; rTrxR1 inhibitor: 31%; VDR inh: inconclusive; TrxR1 substrate: 15%

How did C=CC[C@@H]1C=C[C@H](ON=C(C)C)[C@H](CO)O1 do in these assays?
Sfp inh: -6%

Results for O=C(C[C@H]1C/C=C\C[C@H](Cc2ccc(F)cc2)C(=O)O[C@@H](c2ccccc2)CNC1=O)N[C@@H](CO)Cc1ccccc1 ?
GLS inh: -11%; GCN5L2 inh: -4%; rTrxR1 inhibitor: 13%; VDR inh: 1%; TrxR1 substrate: -5%

How did COc1ccc(-c2nn(-c3ccccc3)cc2/C=N/NC(=O)c2ccc3c(c2)OCO3)cc1 do in these assays?
GCN5L2 inh: -12%; Sfp inh: 15%

How did O=C(CCl)c1cc2c3c(c1)CC(=O)N3CCC2 do in these assays?
GLS inh: 3%; GCN5L2 inh: 1%; rTrxR1 inhibitor: 89µM*; VDR inh: inconclusive; Sfp inh: -1%; TrxR1 substrate: -11%

What do the screens show for `CCCCn1c(NCc2ccccn2)nc2ccccc21`?
GLS inh: 6%; GCN5L2 inh: 0%; rTrxR1 inhibitor: 20%; VDR inh: 6%; Sfp inh: 56µM*; TrxR1 substrate: 1%

What do the screens show for `COc1ccccc1CNC(=O)CSc1ncc(C(=O)Nc2ccccc2)c(=O)n1C`?
GLS inh: -5%; GCN5L2 inh: -5%; rTrxR1 inhibitor: -5%; VDR inh: -7%; TrxR1 substrate: 7%

How did CCCCN(C)CC(O)Cn1cc(/C=C/C(=O)c2ccc(OCC)cc2)c2ccccc21 (configuration not stated) do in these assays?
GLS inh: 7%; GCN5L2 inh: -11%; rTrxR1 inhibitor: -4%; VDR inh: 12%; Sfp inh: 45µM*; TrxR1 substrate: -6%

How did Cc1sc(NC(=O)C2CCCCC2C(=O)O)c(C(N)=O)c1-c1ccccc1 (configuration not stated) do in these assays?
GLS inh: 15%; GCN5L2 inh: -8%; rTrxR1 inhibitor: 12%[57.1 µM]; VDR inh: -20%; Sfp inh: 2%; TrxR1 substrate: 9%[57.1 µM]

How did COc1ccc2[nH]c(=O)c(CNc3cc(C)ccc3C)cc2c1 do in these assays?
GLS inh: 4%; GCN5L2 inh: -3%; rTrxR1 inhibitor: 10%; VDR inh: 17%; Sfp inh: 50µM*; TrxR1 substrate: 1%

What do the screens show for `O=C(c1ccco1)N1CCN(C(=O)c2cc(-c3ccccn3)nc3ccc(Cl)cc23)CC1`?
GLS inh: 28%; GCN5L2 inh: -16%; rTrxR1 inhibitor: inconclusive; VDR inh: -23%; Sfp inh: 16µM*; TrxR1 substrate: 11%[57.1 µM]

How did CN1CCN(S(=O)(=O)c2cccc([N+](=O)[O-])c2)CC1 do in these assays?
GLS inh: -8%; rTrxR1 inhibitor: 18%; VDR inh: 0%; TrxR1 substrate: -4%

How did COCCn1c(=O)[nH]c(=O)c2c1nc(-c1ccc(-c3ccc(Cl)cc3[N+](=O)[O-])o1)n2Cc1ccccc1 do in these assays?
GLS inh: -20%; GCN5L2 inh: -8%; rTrxR1 inhibitor: inconclusive; VDR inh: -17%; Sfp inh: inconclusive; TrxR1 substrate: -10%

What do the screens show for `NC(=O)c1c(NC(=S)Nc2ccc(F)cc2)sc2c1CCCC2`?
GLS inh: inconclusive; GCN5L2 inh: 0%; rTrxR1 inhibitor: -4%[57.1 µM]; VDR inh: -19%; Sfp inh: 22µM*; TrxR1 substrate: 14%[57.1 µM]
